Laboratory results from the supplement of paper PMC7411640.
Structures can show the parent of a compound that is named as a salt.

Tested on: MDA-MB-468
Test: phospho-S6 immunofluorescence (DAPI-normalised), per-plate z-score; higher = higher phospho-S6 signal (less pathway suppression)
Settings: 24 h
Description: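 GPCR-targeted compound library (MedChemExpress HY-L006) tested on MDA-MB-468 PTEN-null TNBC cells in 384-well plates at 0.1, 1 or 10 uM, combined with vehicle, GDC0941 450 nM or lapatinib 1 uM, for 24 h. Phospho-S6 (S240/244) immunofluorescence normalised to DAPI and expressed as a per-plate z-score; values are the mean of biological triplicates.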

SMILES | phospho-S6 immunofluorescence (z-score) (co-treatment: GDC0941 450 nM) | phospho-S6 immunofluorescence (z-score) (co-treatment: lapatinib 1 uM) | phospho-S6 immunofluorescence (z-score) (co-treatment: vehicle)
Cc1c(-c2ccccc2)oc2c(C(=O)OCCN3CCCCC3)cccc2c1=O [Flavoxate (hydrochloride)] (compound 10 µM) | 0.25 | 0.29 | 0.07
O=C(c1ccc(F)cc1)C1CCN(CCn2c(=O)[nH]c3ccccc3c2=O)CC1 [Ketanserin] (compound 10 µM) | -0.64 | -0.02 | -0.85
CCOC(=O)c1ccc(-n2cc(Cc3cnc(OCC)nc3)c(=O)nc2SCc2ccc(F)cc2)cc1 (compound 10 µM) | -3.26 | -3.79 | -4.85
COc1ccccc1Oc1c(NS(=O)(=O)c2ccc(C(C)(C)C)cc2)nc(-c2ncccn2)nc1OCCO [Bosentan (hydrate)] (compound 10 µM) | 0.28 | 0.22 | 0.34
CC[C@@H](Nc1c(Nc2cccc(C(=O)N(C)C)c2O)c(=O)c1=O)c1ccc(C)o1 (compound 10 µM) | 0.29 | -0.41 | 2.26
OCCN1CCN(CCCN2c3ccccc3Sc3ccc(C(F)(F)F)cc32)CC1 [Fluphenazine (dihydrochloride)] (compound 10 µM) | -3.94 | -6.77 | -2.87
Nc1nc(NCCc2ccc(O)cc2)nc2nc(-c3ccco3)nn12 (compound 10 µM) | -1.88 | 0.67 | 1.01
N#Cc1cc(NC(=O)C(=O)O)c(Cl)c(NC(=O)C(=O)O)c1 [Lodoxamide] (compound 10 µM) | 0.92 | 0.6 | 0.66
CN(C)CCCN1c2ccccc2Sc2ccc(Cl)cc21 [Chlorpromazine (hydrochloride)] (compound 10 µM) | 0.58 | -1.09 | 3.4
Cc1cc2c(cc1Cl)N(C(=O)Nc1ccc(Oc3cccnc3C)nc1)CC2 (compound 10 µM) | -3.98 | -5.09 | -1.44
C[C@H]1C[C@@H]2[C@H]([C@@H](O)C[C@@]3(C)[C@H]2CC[C@]3(O)C(=O)CO)[C@@]2(C)C=CC(=O)C=C12 [Methylprednisolone] (compound 10 µM) | 0.3 | 3.09 | 0.51
CCN(CC)CCNC(=O)c1cc(Cl)c(N)cc1OC [Metoclopramide] (compound 10 µM) | -0.3 | 0.63 | -0.11
COCc1nnc(N2CC(Oc3ccc(F)cc3Cl)C2)n1-c1ccc(OC)nc1 (compound 10 µM) | -0.38 | -0.91 | -0.61
CCCc1nc(C(C)(C)O)c(C(=O)O)n1Cc1ccc(-c2ccccc2-c2nnn[nH]2)cc1 [Olmesartan] (compound 10 µM) | 0.13 | 0.28 | -0.82
O=C(Nc1cccc2c(=O)cc(-c3nnn[nH]3)oc12)c1ccc(OCCCCc2ccccc2)cc1 [Pranlukast] (compound 10 µM) | 0.87 | 0.55 | -0.36
CCc1cnc(N2CCC(c3nc(COc4ccc(-n5cnnn5)cc4)cs3)CC2)nc1 (compound 10 µM) | -3.23 | -3.56 | -6.72
COc1ccc2c(c1)c(CC(=O)N1CCOCC1)c(C)n2C(=O)c1ccc(Cl)cc1 (compound 10 µM) | -3.35 | -6.12 | -6.12
COc1ccccc1N1CCN(CC(O)COc2cccc3ccccc23)CC1 (stereo unspecified) [Naftopidil] (compound 10 µM) | -0.13 | -0.63 | 0.64
CC(C)(C)NCC(O)COc1cccc2c1CCC(=O)N2 (stereo unspecified) [Carteolol (hydrochloride)] (compound 10 µM) | 0.64 | 0.45 | -0.38
Cc1ccc(C)c(OCCn2cc(C(=O)O)c3ccccc32)c1 (compound 10 µM) | 0.61 | -0.34 | -0.21
CC(C)NCC(O)COc1cccc2ccccc12 (stereo unspecified) [Propranolol (hydrochloride)] (compound 10 µM) | 0.53 | 0.73 | 0.21
CCn1c2ccccc2c2cc(Nc3ccnc(NCCCN4CCOCC4)n3)ccc21 (compound 10 µM) | -3.59 | -8.74 | -10.3
N#Cc1ccc2[nH]cc(CCCCN3CCN(c4ccc5oc(C(N)=O)cc5c4)CC3)c2c1 [Vilazodone] (compound 10 µM) | 0.37 | 0.11 | 1.24
CNC(=C[N+](=O)[O-])NCCSCc1ccc(CN(C)C)o1 [Ranitidine (hydrochloride)] (compound 10 µM) | 0.47 | 0.54 | 0.29
CC1(C)O[C@@H]2C[C@H]3[C@@H]4CCC5=CC(=O)C=C[C@]5(C)[C@@]4(F)[C@@H](O)C[C@]3(C)[C@]2(C(=O)CO)O1 [Triamcinolone (acetonide)] (compound 10 µM) | -1.69 | 1.39 | -1.2
O=c1[nH]c2ccccc2n1CCN1CCN(c2cccc(C(F)(F)F)c2)CC1 [Flibanserin] (compound 10 µM) | -0.19 | -0.04 | 0.48

SMILES | phospho-S6 immunofluorescence (z-score) (co-treatment: GDC0941 450 nM) | phospho-S6 immunofluorescence (z-score) (co-treatment: lapatinib 1 uM) | phospho-S6 immunofluorescence (z-score) (co-treatment: vehicle)
CC1(C)CN2C(CSC(=NC3CCCCC3)NC3CCCCC3)=CSC2=N1 [IT1t (dihydrochloride)] (compound 10 µM) | -2.08 | -0.41 | -1.11
O=C(O[C@@H]1C[C@@H]2C[C@H]3C[C@H](C1)N2CC3=O)c1c[nH]c2ccccc12 [Dolasetron] (compound 10 µM) | -0.34 | -0.11 | -0.46
OC[C@@H](O)CN1CCN(c2ccccc2)CC1 [Levodropropizine] (compound 10 µM) | -0.63 | 0.66 | -0.68
CC(=O)[C@H]1CC[C@H]2[C@@H]3CC=C4C[C@@H](O)CC[C@]4(C)[C@H]3CC[C@]12C [Pregnenolone] (compound 10 µM) | 1.58 | 1.58 | 0.85
CC(ONC(=O)c1cc(C(F)(F)F)cc(C(F)(F)F)c1)C(=O)Nc1ccc(Cl)cc1 (stereo unspecified) (compound 10 µM) | -3.03 | -1.73 | -2.5
CN1CCN(CCc2ccc(Cl)c(Cl)c2)CC1 [BD1063 (dhydrochloride)] (compound 10 µM) | 0.51 | -1.56 | -0.49
Oc1ccc(C2CNCCc3c2cc(O)c(O)c3Cl)cc1 (stereo unspecified) [Fenoldopam (mesylate)] (compound 10 µM) | 1.13 | -0.01 | 0.83
CC(C)COc1ccc(CNC(=O)N(Cc2ccc(F)cc2)C2CCN(C)CC2)cc1 [Pimavanserin] (compound 10 µM) | -2.66 | -2.95 | -2.1
OCCNC1CCCc2c1[nH]c1ccc(-c3ccccc3)cc21 (stereo unspecified) (compound 10 µM) | -5.16 | -8.66 | -9.39
OC(CNCC(O)C1CCc2cc(F)ccc2O1)C1CCc2cc(F)ccc2O1 (stereo unspecified) [Nebivolol (hydrochloride)] (compound 10 µM) | -2.5 | -3.76 | -2.22
COc1ccccc1Oc1c(NS(=O)(=O)c2ccc(C)cn2)nc(-c2ccncc2)nc1OC [Avosentan] (compound 10 µM) | -0.03 | -0.67 | -0.65
CCOc1nc2cccc(C(=O)OC(C)OC(=O)OC3CCCCC3)c2n1Cc1ccc(-c2ccccc2-c2nn[nH]n2)cc1 (stereo unspecified) [Candesartan (Cilexetil)] (compound 10 µM) | -1.58 | 0.17 | -1.08
Cc1cc2c(s1)Nc1ccccc1N=C2N1CCN(C)CC1 [Olanzapine] (compound 10 µM) | 0.77 | 0.3 | 0.35
CN1CCN2c3ncccc3Cc3ccccc3C2C1 (stereo unspecified) [Mirtazapine] (compound 10 µM) | 0.65 | 0.99 | -0.48
Cc1cc(C(C)(C)C)cc(C)c1CC1=NCCN1 [Xylometazoline (hydrochloride)] (compound 10 µM) | 0.43 | -0.12 | -0.38
CC(C)[C@H](NC(=O)[C@H](CCCN=C(N)N)NC(=O)[C@@H](N)CC(=O)O)C(=O)N[C@@H](Cc1ccc(O)cc1)C(=O)N[C@H](C(=O)N[C@@H](Cc1cnc[nH]1)C(=O)N1CCC[C@H]1C(=O)N[C@@H](Cc1ccccc1)C(=O)O)C(C)C [Angiotensin II 5-valine] (compound 10 µM) | 1.16 | 0.49 | 0.07
Cc1[nH]cnc1CN1CCc2c(c3ccccc3n2C)C1=O [Alosetron (Hydrochloride)] (compound 10 µM) | 0.22 | -0.22 | 1.01
Cc1ccc(S(=O)(=O)N2CCCC2c2ccc(F)cc2)cc1 (stereo unspecified) (compound 10 µM) | -2.47 | 0.46 | -1.81
C[C@@H]1CCCN1CCc1cc2cc(-c3ccc(C#N)cc3)ccc2o1 (compound 10 µM) | -3.3 | -4.56 | -0.97
c1cc(CN2CCCNCCNCCCNCC2)ccc1CN1CCCNCCNCCCNCC1 [Plerixafor (octahydrochloride)] (compound 10 µM) | -0.24 | 0.37 | -0.74
Cc1ccc(N(CC2=NCCN2)c2cccc(O)c2)cc1 [Phentolamine (mesylate)] (compound 10 µM) | -0.17 | 1.1 | -0.58
CN1CCC(=C2c3ccccc3C=Cc3ccccc32)CC1 [Cyproheptadine (hydrochloride sesquihydrate)] (compound 10 µM) | 0.49 | -0.96 | -0.87
Clc1cccc(COc2cncc(N3CCNCC3)n2)c1 (compound 10 µM) | -1.03 | -4.09 | 0.21
CC[C@H](NC(=O)c1c(C)c(-c2ccccc2)nc2ccccc12)c1ccccc1 (compound 10 µM) | -4.55 | -3.25 | -1.64
CC(C)(C)NCC(O)c1ccc(O)c(CO)c1 (stereo unspecified) [Salbutamol (hemisulfate)] (compound 10 µM) | 0.44 | 1.46 | 0.8
C[C@@H](OC[C@@]1(c2ccccc2)CC[C@]2(CCC(=O)N2)CN1)c1cc(C(F)(F)F)cc(C(F)(F)F)c1 [Rolapitant] (compound 10 µM) | -4.35 | -3.8 | -0.65
